Compound activity (PubChem)
The list is not random: actives were taken first. Their share in the collection is about 3.2%.
p53null 32C tox: qHTS Screen for Compounds that Selectively Target Cancer Cells with p53 Mutations: Cytotoxicity of p53 Null Cells at the Permissive Temperature | H1299-neo p53 null cells, ATP luminescence, 24 h, 32C | Potency, µM (top dose mostly 46.1 µM), for the others: top-dose activity change, negative = cytotoxicity, most hits filed as cytotoxic | hit rate 0.62% among 55,000;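 note: 0% = DMSO only and -100% = full killing by 100 µM tamoxifen; nearly all actives have a fitted effect of over 55% in size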
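Luminescent ATP readout gave cell viability of p53-null H1299-neo cells after a 24 h compound exposure at the permissive 32C. Titrations ran up to 46 uM, and AC50s were fitted with the standard Hill equation.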
PMP22 txn prim: Cell-based coincidence reporter assay to measure PMP22 gene transcription in S16 Pmp22-F2sN cells - Primary screen; S16 Pmp22-F2sN Schwann cells, FLuc/NLuc coincidence luminescence, 24 h; Potency, µM (top dose mostly 57.5 µM), inactives show top-dose activity change, negative = inhibition, hits mostly inhibitors; hit rate 2% among 43,000; active = clear falling dose curves in both reporters; inconclusive = both reporters move, but less clearly or upward; inactive = either reporter flat; the % is the NLuc reporter signal
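Rat S16 Pmp22-F2sN cells, 500-1,000/well in phenol red-free DMEM + 10% FBS, compound-treated 24 h (37C, 5% CO2). Luminescence: FLuc read, Stop&Glo added, NLuc read.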
S16 F2sN tox: Cell viability qHTS assay in S16 Pmp22-F2sN cells; AID 1508642, 2021; hit rate 0.48% among 43,000; S16 Pmp22-F2sN Schwann cells viability, CellTiter-Glo, 24 h; Potency, µM (top dose mostly 57.5 µM), for inactives: top-dose activity change, negative = cytotoxicity, most hits filed as cytotoxic; note: nearly all actives have a fitted effect of over 65% in size
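Used to flag compounds lowering reporter output through toxicity, this quantitative HTS measures ATP-based CellTiter-Glo luminescence in S16 Pmp22-F2sN Schwann cells after 24 h compound exposure at 37C.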
mTORC1 inh: Acumen qHTS Assay for Inhibitors of the mTORC1 Signaling Pathway in MEF (Tsc2-/-, p53-/-) Cells: Sytravon | Potency, µM (doses to about 38.3 µM), without a hit: at the top dose activity change, negative = inhibition, hits mostly inhibitors | Tsc2-/- p53-/- MEF, phospho-rpS6 immunofluorescence/PI, 24 h | hit rate 0.78% among 44,000;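 note: plate controls were DMSO for no effect and rapamycin for full effect; nearly all actives have a fitted effect of over 50% in size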
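Read-out: phospho-S6 Alexa-488 intensity over PI intensity per well, scored as % active cells using thresholds from rapamycin (7.5 nM) and DMSO controls. Tsc2-/-, p53-/- MEFs exposed to compound for 24 h; PI cell count recorded as viability.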
p53null 39C tox: qHTS Screen for Compounds that Selectively Target Cancer Cells with p53 Mutations: Cytotoxicity of p53 Null Cells at the Nonpermissive Temperature. H1299 p53-null (neo) cells, 39C, ATPlite viability, 24 h. Potency, µM (titrated, usually from 46.1 µM), for inactives: at the top dose activity, negative = cell killing, hits mostly cytotoxic. hit rate 0.97% among 55,000;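 note: 0% = DMSO only and -100% = full killing by 100 µM tamoxifen; nearly all actives have a fitted effect of over 50% in size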
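Following overnight plating at 37C (600 cells/well), H1299-neo or H1299-p53A138V cells are dosed up to 46 uM. Incubation lasts 24 hr at 39C before ATP detection.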
Numbers without * were called inactive; ? = inconclusive; / = not tested or not shown; [ ] = dose if it differs, or a comment. Unless noted, calls come from the whole dose curve; as a rule, active = well fitted curve in the direction sought with a large enough effect; inconclusive = small, poorly fitted or top-dose-only effect, or another doubt; inactive = no such curve, though single readings can be large; an effect the other way counts as inactive or inconclusive. Unless noted, % is set by controls: 0 for no effect and ±100 for the full control effect; potency is the fitted concentration of half-maximal effect.

SMILES	p53null 32C tox	PMP22 txn prim	S16 F2sN tox	mTORC1 inh	p53null 39C tox
Cc1cc(C)cc(NC(=O)c2ccc3c(c2)nnn3C2CCCC2)c1	-8.7%	?	11.2µM*	-22.7%	-14.0%
COc1cc(CNCCSc2nnnn2C)cc(Cl)c1OCc1ccccc1	7.6%	?	?	?	-12.4%
CCOc1ccc2nc(N(Cc3cccnc3)C(C)=O)sc2c1	-2.0%	-6.0%	2.5%	-4.1%	-8.2%
CC(=O)c1ccc(NC(=O)/C=C/c2ccc(C)o2)cc1	12.6µM*	/	/	0.1%	?
Cc1ccc(C)c(N2CCN(CCCNC(=O)c3cnn(-c4ccccc4Cl)c3C3CCN(C(=O)OC(C)(C)C)CC3)CC2)c1	29.8%	?	?	?	12.6µM*
O=C(NC1CCCCC1)c1ccc(S(=O)(=O)N2CCCC2)cc1	-1.1%	/	/	/	-5.4%
Cc1ccc(NC(=O)c2nc(S(=O)(=O)Cc3ccc(F)cc3)ncc2Cl)cc1C	20µM*	7.27µM*	10µM*	?	?
CC(=O)N1CCc2c(sc3c2c(=O)n(-c2ccc(C)cc2)c(=O)n3CC(=O)Nc2ccccc2)C1	-14.1%	-32.5%	-4.0%	-10.6%	-8.5%
CCOC(=O)Cn1c(=O)c2c(nc(N3CCOCC3)n2Cc2ccccc2)n(C)c1=O	-1.2%	-82.9%	6.2%	9.27µM*	-19.3%
CC(=O)c1cccc(NC(=O)c2ccc3c(c2)N(Cc2ccc(C)cc2)CCS3)c1	-6.7%	-0.6%	4.1%	1.5%	-2.4%
Cc1ccccc1Nc1c(-c2ccc(N3CCOCC3)cc2)nc2ccc(Br)cn12	?	-21.6%	0.3%	3.3%	10µM*
CCCOC(=O)c1cccc(NC(=O)c2c(-c3ccccc3Cl)noc2C)c1	27.4%	-27.4%	-4.6%	?	-11.4%
Cc1ccc2nc(-c3sc4nc(C)ccc4c3N)[nH]c2c1	11.2µM*	/	/	/	10µM*
CSc1ccc(/C=C/c2nc3ccccc3n2S(=O)(=O)c2ccc(F)c(C)c2)cc1	7.94µM*	?	?	-8.7%	10µM*
CCCN(CCC)C(=O)CSc1c2c(nc3ccc(Cl)cc13)CCCC2	-26.0%	?	26.9%	-12.0%	?
COc1ccc(OC)c(NC(=O)c2nc(S(=O)(=O)Cc3ccc(F)cc3)ncc2Cl)c1	?	?	4.47µM*	2.93µM*	25.1µM*
COc1ccc(NC(=O)Cn2nc3c(cc2=O)CCCC3)cc1Cl	0.0%	-8.3%	4.1%	2.8%	17.4%
CCc1ccc(CNC(=O)C2CCCN(c3nnc(C)c4c(C)n(-c5ccccc5)nc34)C2)cc1 (stereo not given)	-24.1%	?	?	-3.3%	15.8µM*
O=C(NCCc1ccccc1Cl)c1ccc2c(c1)nc1n2CCCCC1	3.16µM*	17.2%	-2.0%	0.2%	2.51µM*
CCN(CC)CCNC(=O)c1ccc2c(=O)n3nc(Nc4cccc(Cl)c4C)sc3nc2c1	?	?	?	-24.8%	20µM*
Cc1ccc(Cl)cc1N1CCN(C(=O)C2CCN(Cc3nc(-c4cccc(Cl)c4)oc3C)CC2)CC1	-0.4%	?	?	1.7%	25.1µM*
O=S(=O)(c1cccc(Cl)c1)n1c(/C=C/c2ccccc2Cl)nc2ccccc21	1.26µM*	?	12.6µM*	-10.6%	2.82µM*
O=C(NCc1ccccc1)c1nc(S(=O)(=O)Cc2ccccc2)ncc1Cl	-14.4%	6.48µM*	8.91µM*	16.5µM*	86.5%
CCOc1cc(C2c3c(oc4ccccc4c3=O)C(=O)N2Cc2ccccc2Cl)ccc1O (stereo not given)	-0.9%	?	2.5%	-5.9%	-3.0%
Cc1ccc(-n2ncc3c(N(CCO)Cc4ccccc4)ncnc32)cc1	-24.2%	-5.2%	?	-15.7%	11.8%
SMILES	p53null 32C tox	PMP22 txn prim	S16 F2sN tox	mTORC1 inh	p53null 39C tox
Cc1ccc(C)c(NC(=O)c2nc(S(=O)(=O)Cc3ccc(F)cc3)ncc2Cl)c1	-0.6%	7.61µM*	?	2.07µM*	?
Cc1noc2ncnc(N3CCCC(C(=O)Nc4cc(F)ccc4F)C3)c12 (stereo not given)	-4.9%	?	-10.7%	-21.1%	-13.0%
CCCc1noc(-c2ccc(NCc3ccccc3OC)c([N+](=O)[O-])c2)n1	-1.4%	?	?	1.2%	10.3%
O=C(NCCc1ccccc1)c1ccc2c(c1)nc1n2CCOC1	7.94µM*	-3.0%	2.0%	-19.1%	10µM*
O=C(c1ccc(Nc2nc3ccccc3n3nnnc23)cc1)N1CCN(c2ccc(F)cc2)CC1	-1.7%	4.01µM*	?	3.5%	-19.3%
Cc1nn2cc(-c3ccc(OC(C)C)cc3)nc2s1	15.8µM*	?	9.2%	-16.6%	12.6µM*
COc1ccc(N2CCN(C(=O)c3ccc(Nc4nc5ccccc5n5nnnc45)cc3)CC2)cc1	-0.8%	?	?	-0.5%	-6.7%
CCCCOc1cccc(NC(=O)c2cccc(C(=O)Nc3cccc(OCCCC)c3)c2)c1	6.4%	-16.5%	-2.0%	7.36µM*	-14.3%
O=C(CSc1nnc(-c2ccc([N+](=O)[O-])cc2)o1)Nc1ccccc1	?	-5.1%	0.8%	-1.0%	6.31µM*
Cc1ccc(Cl)cc1Nc1nn2c(=O)c3ccc(C(=O)NC(C)c4ccccc4)cc3nc2s1 (stereo not given)	5.8%	7.61µM*	?	-11.6%	10.5%
COc1ccc(CN2C(=O)c3oc4ccccc4c(=O)c3C2c2ccc(O)cc2)cc1 (stereo not given)	7.2%	-4.1%	-0.8%	-0.9%	-14.1%
Cc1cc([N+](=O)[O-])ccc1NC(=O)/C=C/c1cccs1	-16.5%	/	/	/	/
CSc1ccc(/C=C/c2nc3ccccc3n2S(=O)(=O)c2cccc(Cl)c2)cc1	3.16µM*	?	?	1.1%	3.98µM*
CCN1CCN(CCCNC(=O)c2cnn(-c3ccc(C)cc3)c2C2CCN(C(=O)OC(C)(C)C)CC2)CC1	2.4%	-48.8%	5.0%	0.6%	8.4%
c1ccc(N2CCN(c3ncnc4[nH]ncc34)CC2)cc1	11.4%	-41.9%	-0.2%	14.7µM*	26.8%
COC(=O)c1ccc(NC(=O)CN2CCN(c3ccccc3C)CC2)cc1	-9.4%	/	/	/	-26.6%
COC(=O)c1sc(-c2ccccc2)cc1NC(=O)c1cccc(F)c1	-4.2%	-8.1%	0.0%	0.1%	8.6%
COc1ccc(C)cc1NC(=O)CCNS(=O)(=O)c1cccc2nonc12	-5.5%	-1.1%	12.0%	20.7µM*	9.7%
O=C(Nc1cccc(F)c1)c1cnc2sc(N3CCCC3)nn2c1=O	-9.5%	-3.7%	15.6%	5.0%	-3.9%
